# Sampled rows, rich in hits. Any-hit rate of the full collection: about 2%.
# TCR CD3 inh = inhibitors of human TCR-CD3 interaction, primary screen, biochemical, fluorescence, TAMRA-labeled TCR probe | T-cell receptor (TCR) | hit rate 0.37% among 360,000 | inhibition, % at 9.4 µM; in the data active = inhibition above about 19%;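 note: recombinant mutant TCR 2C K166C tagged with TAMRA read by polarization; 0% = receptor in buffer alone and 100% = receptor with positive control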
# Rin1 Abl inh = inhibitors of Rin1-Abl protein binding, primary screen, biochemical, TR-FRET | inhibition, % at 7.35 µM | hit rate 0.4% among 360,000 | Tyrosine-protein kinase ABL1 (Homo sapiens) + Ras and Rab interactor 1 (Homo sapiens), …; in the data active = inhibition above about 5%, passing the limit was not always enough
# Target sequence (P00519 whole entry, looked up): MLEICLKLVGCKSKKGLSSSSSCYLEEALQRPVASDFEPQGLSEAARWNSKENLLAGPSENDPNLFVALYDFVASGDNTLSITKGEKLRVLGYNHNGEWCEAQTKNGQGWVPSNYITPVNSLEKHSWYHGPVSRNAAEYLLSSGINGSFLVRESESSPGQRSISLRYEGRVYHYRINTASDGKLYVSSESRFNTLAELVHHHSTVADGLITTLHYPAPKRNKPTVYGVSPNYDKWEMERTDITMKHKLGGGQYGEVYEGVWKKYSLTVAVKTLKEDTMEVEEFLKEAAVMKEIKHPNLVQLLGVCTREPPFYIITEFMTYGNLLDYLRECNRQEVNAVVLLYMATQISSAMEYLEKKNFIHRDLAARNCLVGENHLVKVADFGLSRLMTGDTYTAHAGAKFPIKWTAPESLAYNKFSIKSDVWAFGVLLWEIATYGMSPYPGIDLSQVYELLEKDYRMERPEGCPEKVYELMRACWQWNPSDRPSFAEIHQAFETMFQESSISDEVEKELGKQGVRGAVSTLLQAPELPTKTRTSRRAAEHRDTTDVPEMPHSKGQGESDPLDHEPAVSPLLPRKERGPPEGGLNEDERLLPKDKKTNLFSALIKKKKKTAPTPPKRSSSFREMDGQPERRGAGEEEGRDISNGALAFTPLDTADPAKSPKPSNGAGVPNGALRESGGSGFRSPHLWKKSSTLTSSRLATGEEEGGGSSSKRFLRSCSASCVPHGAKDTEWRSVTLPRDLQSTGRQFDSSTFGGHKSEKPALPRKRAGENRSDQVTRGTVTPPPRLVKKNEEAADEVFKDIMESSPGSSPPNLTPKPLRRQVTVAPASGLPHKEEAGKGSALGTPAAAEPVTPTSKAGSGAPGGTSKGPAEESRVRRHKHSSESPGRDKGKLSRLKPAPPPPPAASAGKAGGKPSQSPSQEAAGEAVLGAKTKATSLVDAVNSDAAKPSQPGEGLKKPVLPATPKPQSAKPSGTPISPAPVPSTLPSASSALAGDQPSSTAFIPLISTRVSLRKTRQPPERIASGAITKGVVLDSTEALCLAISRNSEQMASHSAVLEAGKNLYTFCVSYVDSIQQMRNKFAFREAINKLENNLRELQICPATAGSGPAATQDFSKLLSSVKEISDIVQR
# Target sequence (Q13671 whole entry, looked up): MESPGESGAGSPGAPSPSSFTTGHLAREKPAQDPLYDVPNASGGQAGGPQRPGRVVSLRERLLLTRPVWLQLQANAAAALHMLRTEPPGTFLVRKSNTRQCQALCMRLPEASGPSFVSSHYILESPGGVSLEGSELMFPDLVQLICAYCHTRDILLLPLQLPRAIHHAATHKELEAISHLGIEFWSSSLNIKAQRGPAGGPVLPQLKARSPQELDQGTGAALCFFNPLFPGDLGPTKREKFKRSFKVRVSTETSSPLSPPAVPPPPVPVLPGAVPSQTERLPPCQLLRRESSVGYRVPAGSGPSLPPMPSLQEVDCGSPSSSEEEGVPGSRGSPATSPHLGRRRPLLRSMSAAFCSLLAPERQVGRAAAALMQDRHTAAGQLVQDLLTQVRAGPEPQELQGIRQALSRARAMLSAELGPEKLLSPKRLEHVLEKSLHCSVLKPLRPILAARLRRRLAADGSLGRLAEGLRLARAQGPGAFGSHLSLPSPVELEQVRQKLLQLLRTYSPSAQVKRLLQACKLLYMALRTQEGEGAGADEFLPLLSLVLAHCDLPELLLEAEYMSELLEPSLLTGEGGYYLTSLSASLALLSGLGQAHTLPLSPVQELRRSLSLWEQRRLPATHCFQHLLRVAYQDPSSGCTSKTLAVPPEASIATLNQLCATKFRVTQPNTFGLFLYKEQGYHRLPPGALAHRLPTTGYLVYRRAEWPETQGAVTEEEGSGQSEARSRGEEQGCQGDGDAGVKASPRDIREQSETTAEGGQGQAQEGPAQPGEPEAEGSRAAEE
# LEDGF integ inh = blockers of LEDGF/p75-dependent integrase strand transfer – biochemical, TR-FRET, high throughput, primary screen | HIV-1 integrase (with human LEDGF/p75) | TR-FRET IN-LEDGF/p75 DNA integration, Eu/Cy5 | inhibition, % at 3.7 µM | hit rate 0.64% among 370,000;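 active = inhibition above the screen-wide mean plus 3 SD, cut at about 13% in these data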;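 note: signal is the Cy5 over europium emission ratio at 671 and 618 nm; 0% = plate median of compound wells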
# MBD2 inh = inhibitors of MBD2 binding to methylated DNA, primary screen, biochemical, TR-FRET, DNA-binding domain, human; Methyl-CpG-binding domain protein 2 (Homo sapiens), Q9UBB5; MBD2 binding to methylated oligonucleotide; inhibition, % at 4.4 µM; hit rate 0.31% among 370,000; AID 686964, 2013; in the data active = inhibition above about 13%
# UHRF1 binding = UHRF1 methylated DNA binding inhibitors, primary screen, counter-screen for MBD2 inhibitor project, biochemical, TR-FRET, human UHRF1, single concentration; inhibition, % at 4.4 µM; UHRF1 binding to methylated oligo; hit rate 0.75% among 370,000; E3 ubiquitin-protein ligase UHRF1 (Homo sapiens), Q96T88; in the data active = inhibition above about 21%;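 note: UHRF1 SRA domain binding a hemimethylated CpG hairpin DNA probe; 0% = median of test compound wells and 100% = reference inhibitor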
# IN multimer up = HIV-1 IN multimer formation enhancers, counter-screen for LEDGF/p75 integration inhibitor project, biochemical, TR-FRET. shares compounds with LEDGF integ inh. TR-FRET HIV-1 integrase multimerization. activation, % at 7.7 µM. hit rate 17% among 2,000; in the data active = activation above about 8.9%
# TRFRET interf = TR-FRET optical interference artefacts, confirmation, artefact control for LEDGF/p75-dependent integration inhibitor project, biochemical, HIV-1 IN multimerization; inhibition, % at 7.7 µM; shares compounds with LEDGF integ inh; 2,000 tested, under 10 active; TR-FRET optical interference counterscreen;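 active = inhibition above the mean over all tested compounds plus 3 SD, which no compound reached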;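 note: 0% = integrase with antibodies and DMSO and 100% = antibodies without integrase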
# LEDGF integ conf = inhibitors of HIV-1 IN-LEDGF/p75 DNA integration, confirmation, biochemical, TR-FRET | shares compounds with LEDGF integ inh | TR-FRET LEDGF/p75-dependent HIV-1 integration | inhibition, % at 3.7 µM | hit rate 36% among 2,000 | AID 1053136, 2014; in the data active = inhibition above about 14%
# * hit, by the source's call; · = no result shown.
SMILES,TCR CD3 inh,Rin1 Abl inh,LEDGF integ inh,MBD2 inh,UHRF1 binding,IN multimer up,TRFRET interf,LEDGF integ conf
O=C(O)c1nn(-c2cccc(Cl)c2)c(=O)cc1O,2,0,17*,0,1,0,-2,-2
Cc1nc2sc(C(c3ccco3)N3CCC(C)CC3)c(O)n2n1 (stereo not drawn),4,-4,13*,2,-2,-3,14,-3
Oc1c(CN2CCOCC2)ccc2ccccc12,4,-5,5,-1,-2,·,·,·
Cc1cc(F)ccc1S(=O)(=O)N1CCCOC1CNC(=O)C(=O)NC1CCCCC1 (stereo not drawn),0,0,0,-4,-3,·,·,·
O=C(c1cccc(C(F)(F)F)c1)N1CCN(CCc2ccccc2)CC1,2,2,-1,1,-1,·,·,·
Cc1ccnc(N2CCC(C(=O)NNC(=O)c3ccccc3)CC2)n1,-1,0,-2,0,-2,·,·,·
COc1ccc(Nc2ncc(C(=O)N3CCN(c4ccc(F)cc4)CC3)c3ccccc23)cc1,2,-2,14*,-2,2,-1,3,-5
Cc1cc(NC(=O)CSc2nc(C3CC3)nc3sc(C)c(C)c23)no1,-4,1,17*,-2,1,16*,-55,-8
C=CCN1[C@H](C)COc2cc(F)ccc2S1(=O)=O,·,·,2,-2,-1,·,·,·
O=[N+]([O-])c1cc2oc3c(c2c(C=NCc2ccccc2)c1O)CCCC3,2,-1,25*,-7,-8,1,-6,71*
C=CCn1c(SCC(=O)c2ccc(O)c(O)c2)nnc1-c1ccc(OC)cc1,10,5,2,-4,3,·,·,·
CC(C)[C@@H]1Cc2[nH]n(C)c(=O)c2[C@H](c2ccc(F)cc2)O1,0,·,87*,-6,-5,0,-2,-9
COc1ccc(C2C(C#N)=C(N)OC3=C2C(=O)CC(C)(C)C3)cc1Cn1nc(C)c([N+](=O)[O-])c1C (stereo not drawn),1,-1,14*,-2,-2,1,-6,-5
CCOc1cc(CNCc2ccc3c(c2)OCO3)ccc1OC,7,-3,-5,-3,3,·,·,·
CC(=O)N1CCN(c2nc(-c3ccco3)c3c(c2C#N)CC(C)(C)SC3)CC1,-3,-4,22*,4,7,-1,6,19*
CC(C)CN=Cc1c(O)c([N+](=O)[O-])cc2oc3c(c12)CCCC3,6,-3,49*,-14,-13,0,1,66*
COCCCN1C(=O)C(CC(=O)NC(c2ccccc2)c2ccccc2)CC(C(=O)N(C(C)C)C(C)C)=C1C (stereo not drawn),-2,0,-5,1,1,·,·,·
COc1cc(CCC(=O)NCc2ccc3c(c2)OCO3)cc(OC)c1OC,-3,2,29*,8,0,0,1,-5
O=C1NC(=O)/C(=C\c2ccc(O)cc2O)S1,17,4,20*,2,10,48*,-243,66*
CCCCc1c(-c2ccc(F)cc2F)ncn1CCc1ccccc1OC,2,·,5,7,11,·,·,·
COc1cccc(CNC(=O)c2ccc(NC3=NC4CS(=O)(=O)CC4S3)cc2)c1 (stereo not drawn),3,-2,4,0,0,·,·,·
CC(C#N)Sc1ccc(S(=O)(=O)N2CCCC2)cn1 (stereo not drawn),1,2,4,-7,-2,·,·,·
CCN(CC)CCC(c1ccc2c(c1)OCO2)c1c(OC)cc(OC)c2ccc(=O)oc12 (stereo not drawn),3,1,-3,-8,-1,·,·,·
Cc1cccnc1NC(=O)C1CCN(S(=O)(=O)c2c(C)noc2/C=C/c2ccco2)CC1,1,0,24*,1,-2,0,-2,-11
COC(=O)C1=C(C)N(Cc2ccco2)C(=O)C1,0,-2,29*,6,11,2,-7,31*
SMILES,TCR CD3 inh,Rin1 Abl inh,LEDGF integ inh,MBD2 inh,UHRF1 binding,IN multimer up,TRFRET interf,LEDGF integ conf
CCOC(=O)c1c2c(n(Cc3ccccc3)c1C)C(=O)C(=O)c1ccccc1-2,10,3,17*,-9,2,3,-9,72*
CC1(C)Cc2c(c(-c3ccco3)[nH]c(=O)c2C#N)CS1,15,-3,18*,-1,15,-1,5,23*
Cc1cccn2c(=O)c3cc(C#N)c(=NC(=O)c4ccco4)n(Cc4ccco4)c3nc12,7,-4,3,-6,-3,·,·,·
CN(C)c1ccc(N=C/C=C2\N(C)c3ccccc3C2(C)C)cc1,-1,-8,15*,-19,-9,6,-31,-10
Cc1cc(Br)cc(C=Nc2ccc(N3CCOCC3)cc2)c1O,3,0,26*,-4,0,3,-13,17*
CN(C)c1ccc(N=Cc2cccn2C)cc1,14,-1,22*,-14,3,2,-9,10
O=C(Cn1cc2c(n1)CCCCC2)Nc1ccccc1Br,3,0,0,-2,1,·,·,·
Cc1ccc(C(=O)Nc2c(-c3ccc(Cl)cc3)[nH][nH]c2=O)cc1,-9,4,14*,2,4,4,-12,1
O=C(CCSc1ccccc1)Nc1ncccn1,1,4,0,-9,1,·,·,·
CC(C)(C)OC(=O)N/N=C/c1cccn1-c1ccc([N+](=O)[O-])cc1,2,0,14*,-9,-4,-3,10,-1
CC(=O)NC(C)(c1ccccc1)c1nc(-c2cccc(C#N)c2)cs1 (stereo not drawn),4,-3,14*,-4,-4,-1,3,-3
CCC(C)c1ccccc1NC(=O)C(C)OC(=O)CN1C(=O)NC(C)(C)C1=O (stereo not drawn),4,6,1,1,0,·,·,·
CCSc1nc(-c2ccco2)ccc1C#N,-11,-4,16*,-1,8,-2,10,13
